# Reference: PubChem BioAssay (EPA / NIEHS)
# Results filed as inconclusive are left out. The source made the active and inactive calls. Rule for the calls: active = hit-call score of the fitted dose curve at least 0.9, where 1 is the maximum; inconclusive = response in the unintended direction; inactive = score below 0.9.
# How the values were obtained:
# [1] = molecular target: human Phosphodiesterase 5 (PDE5), PDE5A (gene 8654) (UniProt O76074); assay: NVS_ENZ_hPDE5: NovaScreen (NVS) Enzymatic Assay for human Phosphodiesterase 5 (PDE5) (AID 2283194)
# In short: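 Screening began in duplicate at 25 uM, with actives taken into concentration-response. Enzyme activity of recombinant PDE5 toward its substrate was measured at 1 h by fluorescence mobility-shift detection, relative to DMSO controls.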
# [2] = molecular target: human Vascular Endothelial Growth Factor Receptor 1 (VEGFR1), FLT1 (gene 2321) (UniProt P17948); assay: NVS_ENZ_hVEGFR1: NovaScreen (NVS) Enzymatic Assay for human Vascular Endothelial Growth Factor Receptor 1 (VEGFR1) (AID 2283226)
# human Vascular Endothelial Growth Factor Receptor 1 (VEGFR1), FLT1 (gene 2321), sequence (P17948 whole entry, looked up): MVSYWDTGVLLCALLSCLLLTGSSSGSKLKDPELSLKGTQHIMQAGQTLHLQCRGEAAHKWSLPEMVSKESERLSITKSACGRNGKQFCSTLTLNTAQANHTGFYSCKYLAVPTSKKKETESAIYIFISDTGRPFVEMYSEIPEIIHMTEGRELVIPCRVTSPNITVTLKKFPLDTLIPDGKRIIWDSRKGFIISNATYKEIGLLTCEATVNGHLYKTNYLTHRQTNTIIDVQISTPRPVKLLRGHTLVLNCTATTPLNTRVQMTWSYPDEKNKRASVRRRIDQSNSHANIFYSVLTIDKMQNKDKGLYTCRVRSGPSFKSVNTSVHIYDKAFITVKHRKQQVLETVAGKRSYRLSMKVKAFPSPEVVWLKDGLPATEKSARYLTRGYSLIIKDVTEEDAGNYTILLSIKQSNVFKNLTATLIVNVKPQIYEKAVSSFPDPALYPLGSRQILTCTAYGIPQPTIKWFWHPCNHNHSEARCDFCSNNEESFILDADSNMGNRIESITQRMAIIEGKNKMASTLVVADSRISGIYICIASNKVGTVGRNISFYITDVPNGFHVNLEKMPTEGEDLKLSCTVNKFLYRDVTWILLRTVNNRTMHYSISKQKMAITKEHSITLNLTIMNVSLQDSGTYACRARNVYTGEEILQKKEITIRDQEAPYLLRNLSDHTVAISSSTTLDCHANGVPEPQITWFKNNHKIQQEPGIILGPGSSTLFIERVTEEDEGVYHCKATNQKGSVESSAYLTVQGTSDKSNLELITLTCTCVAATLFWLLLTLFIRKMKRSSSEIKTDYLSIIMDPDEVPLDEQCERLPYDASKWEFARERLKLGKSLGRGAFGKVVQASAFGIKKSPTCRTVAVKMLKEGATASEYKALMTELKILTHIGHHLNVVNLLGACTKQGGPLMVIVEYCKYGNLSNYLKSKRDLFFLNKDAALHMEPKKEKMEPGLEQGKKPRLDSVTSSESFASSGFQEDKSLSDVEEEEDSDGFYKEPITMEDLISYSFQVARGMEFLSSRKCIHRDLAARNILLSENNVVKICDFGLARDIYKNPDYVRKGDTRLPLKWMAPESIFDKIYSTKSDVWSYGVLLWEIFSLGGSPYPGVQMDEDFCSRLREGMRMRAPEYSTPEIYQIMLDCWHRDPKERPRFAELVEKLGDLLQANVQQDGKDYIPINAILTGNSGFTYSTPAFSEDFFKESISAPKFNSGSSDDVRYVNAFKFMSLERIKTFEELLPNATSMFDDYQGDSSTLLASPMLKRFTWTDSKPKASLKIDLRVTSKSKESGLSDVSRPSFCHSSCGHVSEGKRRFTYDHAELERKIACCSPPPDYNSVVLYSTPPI
# In short: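 Kinase activity of recombinant human VEGFR1 was read by fluorescence after electrophoretic separation of product from substrate, 1 h post-dosing; initial duplicate single-point testing at 25 uM, followed by concentration-series follow-up, with DMSO as baseline.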
# [3] = molecular target: human Adenosine A2a Receptor (AdoRA2a), ADORA2A (gene 135) (UniProt P29274); assay: NVS_GPCR_hAdoRA2a: NovaScreen (NVS) G Protein-Coupled Receptor Assay for human Adenosine A2a Receptor (AdoRA2a) (AID 2283256)
# human Adenosine A2a Receptor (AdoRA2a), ADORA2A (gene 135), sequence (P29274 whole entry, looked up): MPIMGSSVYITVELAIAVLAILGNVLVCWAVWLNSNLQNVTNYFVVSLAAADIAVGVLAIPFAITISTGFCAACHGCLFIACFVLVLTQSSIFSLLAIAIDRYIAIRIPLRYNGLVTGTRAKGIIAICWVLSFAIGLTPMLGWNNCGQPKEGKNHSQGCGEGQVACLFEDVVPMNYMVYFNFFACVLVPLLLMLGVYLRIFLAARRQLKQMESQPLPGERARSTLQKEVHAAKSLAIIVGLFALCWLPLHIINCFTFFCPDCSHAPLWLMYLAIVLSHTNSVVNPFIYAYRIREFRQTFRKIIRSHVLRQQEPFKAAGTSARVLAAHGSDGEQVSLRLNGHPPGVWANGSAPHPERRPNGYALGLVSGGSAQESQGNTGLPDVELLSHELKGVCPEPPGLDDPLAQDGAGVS
# In short: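 Compounds screened in duplicate at 25 uM, with actives followed up in concentration series, for displacement of a radioligand from HEK293-derived receptor protein. Bound counts read by filter scintillation at 1.5 hours, DMSO as baseline.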
# [4] = molecular target: human Thromboxane A2 Receptor (TXA2), TBXA2R (gene 6915) (UniProt P21731); assay: NVS_GPCR_hTXA2: NovaScreen (NVS) G Protein-Coupled Receptor Assay for human Thromboxane A2 Receptor (TXA2) (AID 2283282);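 note: actives reduce bound radioligand signal relative to DMSO baseline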
# human Thromboxane A2 Receptor (TXA2), TBXA2R (gene 6915), sequence (P21731 whole entry, looked up): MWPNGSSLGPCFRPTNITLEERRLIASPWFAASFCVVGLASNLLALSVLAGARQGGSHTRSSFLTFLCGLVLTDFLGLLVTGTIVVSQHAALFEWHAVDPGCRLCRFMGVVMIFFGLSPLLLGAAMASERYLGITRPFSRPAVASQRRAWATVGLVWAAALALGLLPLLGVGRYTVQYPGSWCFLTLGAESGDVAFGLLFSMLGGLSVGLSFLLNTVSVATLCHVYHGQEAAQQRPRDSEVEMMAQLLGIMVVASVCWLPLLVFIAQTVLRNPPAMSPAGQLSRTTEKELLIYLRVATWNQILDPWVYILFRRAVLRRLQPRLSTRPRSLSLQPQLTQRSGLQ
# In short: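 Human platelet membranes tested for radioligand displacement by filtration and scintillation counting 1 h post-dose. Screened in duplicate at 25 uM; activity fitted as signal loss relative to DMSO.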
# [5] = molecular target: guinea pig Opioid, Kappa 1 Receptor (OpiateK), OPRK1 (gene 100135587) (UniProt P41144); assay: NVS_GPCR_gOpiateK: NovaScreen (NVS) G Protein-Coupled Receptor Assay for guinea pig Opioid, Kappa 1 Receptor (OpiateK) (AID 2283252);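 note: radioligand displacement from kappa opioid receptor in guinea pig cerebellar membranes; active means reduced radioligand binding relative to DMSO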
# guinea pig Opioid, Kappa 1 Receptor (OpiateK), OPRK1 (gene 100135587), sequence (P41144 whole entry, looked up): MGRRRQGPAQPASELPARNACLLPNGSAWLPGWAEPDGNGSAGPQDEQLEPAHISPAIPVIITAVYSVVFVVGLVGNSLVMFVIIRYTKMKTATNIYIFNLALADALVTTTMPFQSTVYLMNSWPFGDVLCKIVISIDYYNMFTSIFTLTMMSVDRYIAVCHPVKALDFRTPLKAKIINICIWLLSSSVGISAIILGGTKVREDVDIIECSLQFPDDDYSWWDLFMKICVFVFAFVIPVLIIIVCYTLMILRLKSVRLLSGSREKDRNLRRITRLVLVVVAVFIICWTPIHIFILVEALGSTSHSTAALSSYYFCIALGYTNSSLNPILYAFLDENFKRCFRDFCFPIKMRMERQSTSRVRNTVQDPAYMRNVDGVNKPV
# In short: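 Cell-free tissue prep: guinea pig cerebellar membranes, radioligand displacement, 2 h incubation. Readout: filtration plus scintillation counting. Primary single-point 25 uM duplicate; actives retested in concentration series; DMSO negative control.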
# [6] = molecular target: human Adenosine A1 Receptor (AdoRA1), ADORA1 (gene 134) (UniProt P30542); assay: NVS_GPCR_hAdoRA1: NovaScreen (NVS) G Protein-Coupled Receptor Assay for human Adenosine A1 Receptor (AdoRA1) (AID 2283254)
# In short: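 Membranes from human cortical tissue were incubated with radioligand and test chemical for 1 hour, then filtered and counted. Activity was taken as signal loss relative to DMSO, screened at 25 uM in duplicate before concentration-response follow-up.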
# [7] = molecular target: Muscarinic acetylcholine receptor M2 (Homo sapiens) (UniProt P08172); assay: NVS_GPCR_hM2: NovaScreen (NVS) G Protein-Coupled Receptor Assay for human Muscarinic, M2 Receptor (AID 2283273)
# Muscarinic acetylcholine receptor M2 (Homo sapiens), sequence (P08172 whole entry, looked up): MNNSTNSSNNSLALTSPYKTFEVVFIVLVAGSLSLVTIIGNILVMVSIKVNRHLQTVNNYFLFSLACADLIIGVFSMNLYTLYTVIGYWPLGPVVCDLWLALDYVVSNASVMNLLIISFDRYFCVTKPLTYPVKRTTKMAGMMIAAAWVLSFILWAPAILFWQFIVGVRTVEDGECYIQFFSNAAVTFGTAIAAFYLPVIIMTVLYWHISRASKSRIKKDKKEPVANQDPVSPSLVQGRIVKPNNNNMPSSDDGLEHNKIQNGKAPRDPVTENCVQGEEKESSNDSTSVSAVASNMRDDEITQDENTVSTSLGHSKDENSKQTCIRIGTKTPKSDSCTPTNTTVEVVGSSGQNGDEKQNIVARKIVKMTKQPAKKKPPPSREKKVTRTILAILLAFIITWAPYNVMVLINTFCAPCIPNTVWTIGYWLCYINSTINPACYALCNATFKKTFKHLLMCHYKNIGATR
# In short: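 Filter-based radiodetection read bound radioligand 1 h after dosing CHO-derived membrane protein. Single-concentration duplicates (25 uM) first, then concentration-response for actives; signal loss versus DMSO scored.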
# [8] = molecular target: human Phosphoinositide 3-kinase alpha (PI3Ka), PIK3CA (gene 5290) (UniProt P42336); assay: NVS_ENZ_hPI3Ka: NovaScreen (NVS) Enzymatic Assay for human Phosphoinositide 3-kinase alpha (PI3Ka) (AID 2283196)
# human Phosphoinositide 3-kinase alpha (PI3Ka), PIK3CA (gene 5290), sequence (P42336 whole entry, looked up): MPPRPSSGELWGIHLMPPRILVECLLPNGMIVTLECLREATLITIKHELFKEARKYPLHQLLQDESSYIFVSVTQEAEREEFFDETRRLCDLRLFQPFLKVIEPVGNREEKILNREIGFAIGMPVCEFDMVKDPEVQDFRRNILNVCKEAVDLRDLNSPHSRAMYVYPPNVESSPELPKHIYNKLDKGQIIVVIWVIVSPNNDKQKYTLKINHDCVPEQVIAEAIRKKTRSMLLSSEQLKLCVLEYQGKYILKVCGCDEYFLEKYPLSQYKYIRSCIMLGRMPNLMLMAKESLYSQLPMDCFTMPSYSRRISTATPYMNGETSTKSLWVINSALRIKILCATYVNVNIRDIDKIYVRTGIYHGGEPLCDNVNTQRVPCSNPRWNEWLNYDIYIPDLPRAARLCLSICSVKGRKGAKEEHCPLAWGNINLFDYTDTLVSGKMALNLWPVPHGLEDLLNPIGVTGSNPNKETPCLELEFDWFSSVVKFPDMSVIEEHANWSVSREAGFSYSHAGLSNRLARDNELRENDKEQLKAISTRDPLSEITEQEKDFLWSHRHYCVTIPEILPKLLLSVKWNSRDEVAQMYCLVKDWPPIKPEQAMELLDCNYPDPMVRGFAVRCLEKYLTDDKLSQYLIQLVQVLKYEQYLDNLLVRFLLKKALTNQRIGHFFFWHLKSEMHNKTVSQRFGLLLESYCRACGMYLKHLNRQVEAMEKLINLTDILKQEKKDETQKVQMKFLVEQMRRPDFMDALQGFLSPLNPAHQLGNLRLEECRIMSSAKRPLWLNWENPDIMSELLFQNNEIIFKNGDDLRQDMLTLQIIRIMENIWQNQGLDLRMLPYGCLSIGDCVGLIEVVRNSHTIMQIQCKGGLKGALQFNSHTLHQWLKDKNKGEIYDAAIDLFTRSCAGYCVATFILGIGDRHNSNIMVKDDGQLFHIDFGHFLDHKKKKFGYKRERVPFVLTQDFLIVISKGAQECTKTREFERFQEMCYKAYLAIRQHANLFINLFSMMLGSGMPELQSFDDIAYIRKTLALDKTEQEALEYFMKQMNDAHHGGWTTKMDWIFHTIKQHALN
# In short: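 Fluorescence/mobility-shift readout of substrate conversion by recombinant enzyme, 1 h post-dosing. Primary screen in duplicate at 25 uM; actives (e.g. ≥30% inhibition) retested in singleton concentration-response, top concentration 50 uM.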
# [9] = molecular target: Sodium channel protein type 1 subunit alpha (Rattus norvegicus) (UniProt P04774); assay: NVS_IC_rNaCh_site2: NovaScreen (NVS) Ion Channel Assay for rat Sodium Channel, Site 2 (NaCh) (AID 2283322);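 note: hit means loss of radioligand binding signal relative to DMSO so AC50 marks displacement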
# In short: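 Initial duplicate single-point testing at 25 uM, followed by concentration-response runs for actives. Binding of radioligand to rat forebrain membranes quantified after 1 h via filter-based radiodetection.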
# [10] = molecular target: D(1A) dopamine receptor (Homo sapiens) (UniProt P21728); assay: NVS_GPCR_hDRD1: NovaScreen (NVS) G Protein-Coupled Receptor Assay for human Dopamine Receptor D1 (DRD1) (AID 2283269)
# D(1A) dopamine receptor (Homo sapiens), sequence (P21728 whole entry, looked up): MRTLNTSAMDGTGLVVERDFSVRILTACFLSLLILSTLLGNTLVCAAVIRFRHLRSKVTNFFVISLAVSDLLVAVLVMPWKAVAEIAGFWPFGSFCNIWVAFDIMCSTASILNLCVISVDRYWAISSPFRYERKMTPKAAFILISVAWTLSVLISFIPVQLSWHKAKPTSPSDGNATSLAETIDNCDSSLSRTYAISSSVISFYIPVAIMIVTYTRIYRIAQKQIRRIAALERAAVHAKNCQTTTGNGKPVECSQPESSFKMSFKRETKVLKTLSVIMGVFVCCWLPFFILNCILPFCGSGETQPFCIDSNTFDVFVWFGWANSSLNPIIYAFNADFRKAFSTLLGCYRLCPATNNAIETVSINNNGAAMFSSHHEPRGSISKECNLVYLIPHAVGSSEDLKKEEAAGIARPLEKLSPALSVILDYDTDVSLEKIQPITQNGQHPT
# In short: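 Cell-free radioligand binding to human DRD1 from HEK293 membranes, read 1 h after dosing by filter-based scintillation counting. Loss of signal versus DMSO baseline marks displacement. Primary screen at 25 uM single concentration in duplicate; actives followed up in concentration series.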
# [11] = molecular target: human Neurokinin, NK2 Receptor, TACR2 (gene 6865) (UniProt P21452); assay: NVS_GPCR_hNK2: NovaScreen (NVS) G Protein-Coupled Receptor Assay for human Neurokinin, NK2 Receptor (AID 2283278);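 note: actives reduce bound radioligand signal relative to DMSO baseline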
# human Neurokinin, NK2 Receptor, TACR2 (gene 6865), sequence (P21452 whole entry, looked up): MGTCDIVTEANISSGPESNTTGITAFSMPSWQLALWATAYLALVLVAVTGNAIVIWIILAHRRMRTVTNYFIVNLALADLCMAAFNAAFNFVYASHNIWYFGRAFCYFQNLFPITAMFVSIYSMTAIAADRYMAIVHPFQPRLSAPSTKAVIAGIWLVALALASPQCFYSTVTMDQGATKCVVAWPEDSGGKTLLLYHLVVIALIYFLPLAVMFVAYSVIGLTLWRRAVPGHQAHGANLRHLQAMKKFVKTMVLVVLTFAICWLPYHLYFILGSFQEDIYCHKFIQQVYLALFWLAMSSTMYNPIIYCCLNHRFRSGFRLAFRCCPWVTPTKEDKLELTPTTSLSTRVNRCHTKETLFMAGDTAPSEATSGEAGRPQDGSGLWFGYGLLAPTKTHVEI
# In short: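 CHO-derived membrane protein, radioligand displacement, filter scintillation read at 4 h post-dose. Single-point 25 uM in duplicate, then concentration series for actives; DMSO as negative control.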
# [12] = molecular target: sheep Cyclooxygenase-1 (Cox1), PTGS1 (gene 443551) (UniProt P05979); assay: NVS_ENZ_oCOX1: NovaScreen (NVS) Enzymatic Assay for sheep Cyclooxygenase-1 (Cox1) (AID 2283239);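 note: actives reduce cyclooxygenase activity so potencies are for inhibitors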
# In short: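 Colorimetric enzyme readout using sheep seminal-vesicle cyclooxygenase-1, measured 0.66 h post-dosing. Single-concentration duplicates at 25 uM first, then concentration series for actives, with DMSO as baseline and plate controls.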
smiles,measurement,setting,value
O=[N+]([O-])c1ccc(O)cc1C(F)(F)F,outcome,[1],inactive
Oc1c(Cl)cc(Cl)c(Cl)c1Cc1c(O)c(Cl)cc(Cl)c1Cl,AC50,[2],2.93 µM (active)
same,AC50,[3],5.67 µM (active)
same,outcome,[4],inactive
O=[N+]([O-])c1cccc(Cl)c1,outcome,[2],inactive
CC(C)(N=C=O)c1cccc(C(C)(C)N=C=O)c1,AC50,[5],36.7 µM (active)
O=C1OC[C@H](Cc2cccc(O)c2)[C@H]1Cc1cccc(O)c1,AC50,[5],5.5 µM (active)
C=C(C)C(=O)OCC(CC)(COC(=O)C(=C)C)COC(=O)C(=C)C,AC50,[6],24.6 µM (active)
same,AC50,[7],24.6 µM (active)
CC(C)Nc1nc(N)nc(Cl)n1,AC50,[3],15.6 µM (active)
CCC(C)=O,outcome,[7],inactive
CC(C)CC(C)CC(O)CC(C)C (stereo not given),outcome,[4],inactive
c1ccc2cc(Nc3ccc(Nc4ccc5ccccc5c4)cc3)ccc2c1,AC50,[8],17.6 µM (active)
CC=Cc1ccc(OC)c(OC)c1,outcome,[9],inactive
COCCc1ccc(OCC(O)CNC(C)C)cc1 (stereo not given),outcome,[3],inactive
same,outcome,[10],inactive
same,AC50,[9],5.04 µM (active)
COCCOC(=O)c1ccccc1C(=O)OCCOC,outcome,[8],inactive
same,outcome,[2],inactive
CN(C)C(=S)SC(=S)N(C)C,outcome,[2],inactive
same,AC50,[5],30.8 µM (active)
same,AC50,[10],30.8 µM (active)
same,AC50,[11],1.59 µM (active)
C[C@@H]1CCN(C(=O)[C@H](CCCN=C(N)N)NS(=O)(=O)c2cccc3c2NC[C@H](C)C3)[C@@H](C(=O)O)C1,AC50,[10],17 µM (active)
same,AC50,[9],0.894 µM (active)
CN(C)C(=O)Nc1ccc(Oc2ccc(Cl)cc2)cc1,AC50,[12],25 µM (active)
same,outcome,[11],inactive
same,outcome,[4],inactive
CCCCOCC,outcome,[10],inactive
CCCCN(CCCC)C(=O)N(CCCC)CCCC,outcome,[7],inactive
